Activity calls are given as the source filed them.
Columns and labels:
[1] = system: PRMT1 (protein arginine N-methyltransferase 1); assay: PRMT1 binders on small-molecule microarrays, primary screen, biochemical, small-molecule microarray, 635 nm fluorescence (AID 1088); settings: small-molecule microarray binding, higher = more signal;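 also: binding of Prmt1 protein to compounds spotted on small-molecule microarray slides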
[2] = yeast growth modulation, basal conditions, primary screen, YJM789 clinical isolate, OD600, 24 h (AID 1089);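 also: growth of clinical yeast isolate S. cerevisiae YJM 789 seeded 1000 cells per well; test concentration not given here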; settings: S. cerevisiae YJM789 growth, higher = more signal, called active from +8 up or from −8 down
[3] = fission yeast growth modulation, primary screen, strain 972, OD600, 24 h, no modulator (AID 1090);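 also: basal condition with compound alone and no growth modifier present; test concentration not given here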; settings: S. pombe 972 growth, higher = more signal, called active from +8 up or from −8 down
[4] = S. cerevisiae growth modulation with rapamycin, primary screen, strain BY4716, OD600, 96 h (AID 1091); settings: higher = more signal, called active from +8 up or from −8 down; also: test concentration not given here
[5] = target: Torsin-1A-interacting protein 2 (Homo sapiens) (UniProt Q8NFQ8); assay: LULL1 binders on small-molecule microarray, primary screen, cell lysate, human LULL1 lysate, 635/667 nm fluorescence (AID 1092); settings: hLULL1 lysate binding, 635 nm fluorescence, higher = more signal;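 also: probe is lysate of COS7 cells overexpressing human LULL1; score merges per-feature 667 nm fluorescence with signal-to-noise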
Torsin-1A-interacting protein 2 (Homo sapiens), sequence (Q8NFQ8 whole entry, looked up): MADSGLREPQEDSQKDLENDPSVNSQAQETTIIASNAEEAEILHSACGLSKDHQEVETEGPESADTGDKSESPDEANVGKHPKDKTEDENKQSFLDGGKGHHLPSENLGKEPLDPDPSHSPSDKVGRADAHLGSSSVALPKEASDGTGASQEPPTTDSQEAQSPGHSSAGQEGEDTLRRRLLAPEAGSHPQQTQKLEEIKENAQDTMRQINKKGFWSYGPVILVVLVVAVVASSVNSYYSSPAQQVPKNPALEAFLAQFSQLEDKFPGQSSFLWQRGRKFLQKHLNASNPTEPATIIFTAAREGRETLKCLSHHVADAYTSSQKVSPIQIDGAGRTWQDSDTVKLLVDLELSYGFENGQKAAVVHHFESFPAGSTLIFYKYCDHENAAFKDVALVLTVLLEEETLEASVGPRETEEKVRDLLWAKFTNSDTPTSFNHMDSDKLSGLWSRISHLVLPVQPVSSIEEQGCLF

[6] = E. coli growth modulation, two-sided OD650, primary screen, E. coli filamentation project, strain DRC41, 24 h (AID 1093); settings: OD650, 24 h, higher = more signal, called active from +8 up or from −8 down;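 also: MC1000 strain lacking acrAB efflux and sulA so SOS filamentation is blocked; test concentration not given here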
[7] = small-molecule microarray binders of probe aLefty2, primary screen, biochemical, biotinylated probe, 635/667 nm fluorescence (AID 1094); settings: higher = more signal;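 also: score merges spot fluorescence near 667 nm with spot signal-to-noise ratio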
[8] = system: Noggin (protein binding on small-molecule microarray); assay: Noggin binders on small-molecule microarray, primary screen, biochemical, 635/667 nm fluorescence (AID 1095); settings: 635 nm fluorescence, higher = more signal;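 also: score merges 667 nm feature fluorescence with signal to noise over triplicate slides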
[9] = target: Neurogenic locus notch homolog protein 3 (Homo sapiens) (UniProt Q9UM47); assay: NOTCH3 binders on small-molecule microarray, primary screen, biochemical, 635/667 nm fluorescence (AID 1096); settings: NOTCH3 binding, 635 nm fluorescence, higher = more signal
Neurogenic locus notch homolog protein 3 (Homo sapiens), sequence (Q9UM47 whole entry, looked up): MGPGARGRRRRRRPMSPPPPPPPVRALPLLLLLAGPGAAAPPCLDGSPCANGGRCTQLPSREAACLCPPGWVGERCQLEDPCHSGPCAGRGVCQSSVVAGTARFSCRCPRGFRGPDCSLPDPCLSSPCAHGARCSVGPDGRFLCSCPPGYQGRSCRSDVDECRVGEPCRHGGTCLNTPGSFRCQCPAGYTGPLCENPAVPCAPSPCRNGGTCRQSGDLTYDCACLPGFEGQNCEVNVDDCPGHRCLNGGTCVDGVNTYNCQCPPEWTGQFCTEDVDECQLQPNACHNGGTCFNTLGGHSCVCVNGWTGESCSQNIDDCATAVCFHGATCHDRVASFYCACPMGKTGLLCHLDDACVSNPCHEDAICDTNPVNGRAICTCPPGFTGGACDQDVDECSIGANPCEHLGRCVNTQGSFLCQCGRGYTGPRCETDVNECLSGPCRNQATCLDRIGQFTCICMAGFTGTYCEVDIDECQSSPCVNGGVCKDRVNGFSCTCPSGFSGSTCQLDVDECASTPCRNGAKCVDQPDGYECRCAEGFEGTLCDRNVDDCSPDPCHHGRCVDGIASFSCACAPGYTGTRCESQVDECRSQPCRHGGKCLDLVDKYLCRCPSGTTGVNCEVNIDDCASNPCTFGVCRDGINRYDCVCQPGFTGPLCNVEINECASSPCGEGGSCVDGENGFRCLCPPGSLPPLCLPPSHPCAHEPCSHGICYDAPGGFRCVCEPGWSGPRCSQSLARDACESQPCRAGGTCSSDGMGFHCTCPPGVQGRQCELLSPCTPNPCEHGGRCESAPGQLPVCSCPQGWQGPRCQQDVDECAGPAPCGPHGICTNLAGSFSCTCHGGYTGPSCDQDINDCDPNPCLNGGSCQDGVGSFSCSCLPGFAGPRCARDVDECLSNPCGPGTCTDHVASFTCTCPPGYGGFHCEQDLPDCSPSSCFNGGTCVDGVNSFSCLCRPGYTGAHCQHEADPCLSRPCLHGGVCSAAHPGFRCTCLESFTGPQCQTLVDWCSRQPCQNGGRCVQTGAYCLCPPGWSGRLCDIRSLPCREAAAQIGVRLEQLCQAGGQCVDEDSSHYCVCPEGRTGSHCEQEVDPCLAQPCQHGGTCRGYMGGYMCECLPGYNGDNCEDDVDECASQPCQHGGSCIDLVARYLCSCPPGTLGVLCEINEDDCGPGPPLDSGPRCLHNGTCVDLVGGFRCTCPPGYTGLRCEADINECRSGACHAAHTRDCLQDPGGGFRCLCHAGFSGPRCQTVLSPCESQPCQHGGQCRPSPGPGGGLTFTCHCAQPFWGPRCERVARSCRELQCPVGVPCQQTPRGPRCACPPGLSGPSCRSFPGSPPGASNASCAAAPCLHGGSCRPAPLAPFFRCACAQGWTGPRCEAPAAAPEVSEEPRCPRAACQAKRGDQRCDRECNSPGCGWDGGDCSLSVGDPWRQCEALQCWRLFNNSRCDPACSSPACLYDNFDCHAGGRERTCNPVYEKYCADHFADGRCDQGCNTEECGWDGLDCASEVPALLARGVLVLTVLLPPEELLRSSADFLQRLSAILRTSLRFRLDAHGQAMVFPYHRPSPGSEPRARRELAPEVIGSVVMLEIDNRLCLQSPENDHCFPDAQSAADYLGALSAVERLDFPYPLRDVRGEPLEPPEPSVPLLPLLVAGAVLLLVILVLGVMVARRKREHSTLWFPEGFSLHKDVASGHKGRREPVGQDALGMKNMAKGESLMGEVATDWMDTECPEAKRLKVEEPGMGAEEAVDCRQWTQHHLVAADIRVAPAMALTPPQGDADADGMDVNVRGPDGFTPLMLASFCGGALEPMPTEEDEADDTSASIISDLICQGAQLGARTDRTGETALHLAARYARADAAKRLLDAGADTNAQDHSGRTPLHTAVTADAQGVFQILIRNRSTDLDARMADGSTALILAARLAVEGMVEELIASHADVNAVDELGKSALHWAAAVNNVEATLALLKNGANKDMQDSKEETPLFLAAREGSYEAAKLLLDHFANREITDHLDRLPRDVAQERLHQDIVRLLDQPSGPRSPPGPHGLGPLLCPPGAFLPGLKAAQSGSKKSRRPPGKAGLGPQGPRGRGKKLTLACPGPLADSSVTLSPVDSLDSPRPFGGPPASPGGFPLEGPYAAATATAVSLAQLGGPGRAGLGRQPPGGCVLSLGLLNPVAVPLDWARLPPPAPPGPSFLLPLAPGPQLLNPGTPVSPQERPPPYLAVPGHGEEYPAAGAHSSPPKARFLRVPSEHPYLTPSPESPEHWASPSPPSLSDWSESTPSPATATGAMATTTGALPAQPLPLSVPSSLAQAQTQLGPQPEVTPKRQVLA

[10] = small-molecule microarray binders of probe aEGFR, primary screen, biochemical, biotinylated probe, 635/667 nm fluorescence (AID 1097); settings: higher = more signal;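 also: probe is a biotinylated anti-EGFR antibody binding compounds printed on slides; score combines fluorescence near 667 nm and signal to noise of each spot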
[11] = system: Plasmodium falciparum Sir2 (PF13_0152, Sir2A); assay: pfSir2 binders on small-molecule microarrays, primary screen, biochemical, small-molecule microarray, 635 nm fluorescence (AID 1098); settings: small-molecule microarray binding, fluorescence 635 nm; higher = more signal;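 also: score merges spot fluorescence intensity with its signal-to-noise ratio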
[12] = small-molecule microarray binders of probe aDKK1, primary screen, biochemical, biotinylated probe, 635/667 nm fluorescence (AID 1099); settings: higher = more signal;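 also: score merges 667nm spot fluorescence with signal to noise across triplicate slides; reference of the scale not given here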
[13] = small-molecule microarray binders of probe aCHRDL2, primary screen, biochemical, biotinylated probe, 635/667 nm fluorescence (AID 1100); settings: higher = more signal
[14] = splicing luciferase reporter signal modulators, primary screen, spliceosome inhibition project, cell-based, HEK293, splice +/- reporter (AID 1101); settings: luminescence, 24 h, higher = more signal, called active from +8 up or from −8 down;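 also: HEK293 cells carrying a splicing-competent luciferase reporter gene; test concentration not given here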
[15] = target: Fibroblast growth factor 10 (Homo sapiens) (UniProt O15520); assay: FGF10 binders on small-molecule microarrays, primary screen, biochemical, small-molecule microarray, 635 nm fluorescence (AID 1102); settings: FGF10 binding, fluorescence 635 nm, higher = more signal
Fibroblast growth factor 10 (Homo sapiens), sequence (O15520 whole entry, looked up): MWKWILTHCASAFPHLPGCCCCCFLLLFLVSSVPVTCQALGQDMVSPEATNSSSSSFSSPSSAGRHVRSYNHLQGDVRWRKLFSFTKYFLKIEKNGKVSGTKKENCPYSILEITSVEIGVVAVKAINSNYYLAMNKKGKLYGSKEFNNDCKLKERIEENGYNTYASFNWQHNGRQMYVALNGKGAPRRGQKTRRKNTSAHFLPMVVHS

[16] = system: glycogen synthase kinase-3 (GSK3A per assay name; protocol says GSK3B); assay: GSK3 binders on small-molecule microarrays, primary screen, biochemical, small-molecule microarray, 635 nm fluorescence, GSK3A (AID 1103); settings: small-molecule microarray binding, fluorescence 635 nm; higher = more signal; also: the record names both GSK3A and GSK3B
[17] = target: Epidermal growth factor receptor (Homo sapiens) (UniProt P00533); assay: EGFR binders on small-molecule microarrays, primary screen, biochemical, small-molecule microarray, 635 nm fluorescence (AID 1104); settings: EGFR binding, higher = more signal;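 also: score merges 667 nm emission intensity with spot signal to noise over triplicate slides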
Epidermal growth factor receptor (Homo sapiens), sequence (P00533 whole entry, looked up): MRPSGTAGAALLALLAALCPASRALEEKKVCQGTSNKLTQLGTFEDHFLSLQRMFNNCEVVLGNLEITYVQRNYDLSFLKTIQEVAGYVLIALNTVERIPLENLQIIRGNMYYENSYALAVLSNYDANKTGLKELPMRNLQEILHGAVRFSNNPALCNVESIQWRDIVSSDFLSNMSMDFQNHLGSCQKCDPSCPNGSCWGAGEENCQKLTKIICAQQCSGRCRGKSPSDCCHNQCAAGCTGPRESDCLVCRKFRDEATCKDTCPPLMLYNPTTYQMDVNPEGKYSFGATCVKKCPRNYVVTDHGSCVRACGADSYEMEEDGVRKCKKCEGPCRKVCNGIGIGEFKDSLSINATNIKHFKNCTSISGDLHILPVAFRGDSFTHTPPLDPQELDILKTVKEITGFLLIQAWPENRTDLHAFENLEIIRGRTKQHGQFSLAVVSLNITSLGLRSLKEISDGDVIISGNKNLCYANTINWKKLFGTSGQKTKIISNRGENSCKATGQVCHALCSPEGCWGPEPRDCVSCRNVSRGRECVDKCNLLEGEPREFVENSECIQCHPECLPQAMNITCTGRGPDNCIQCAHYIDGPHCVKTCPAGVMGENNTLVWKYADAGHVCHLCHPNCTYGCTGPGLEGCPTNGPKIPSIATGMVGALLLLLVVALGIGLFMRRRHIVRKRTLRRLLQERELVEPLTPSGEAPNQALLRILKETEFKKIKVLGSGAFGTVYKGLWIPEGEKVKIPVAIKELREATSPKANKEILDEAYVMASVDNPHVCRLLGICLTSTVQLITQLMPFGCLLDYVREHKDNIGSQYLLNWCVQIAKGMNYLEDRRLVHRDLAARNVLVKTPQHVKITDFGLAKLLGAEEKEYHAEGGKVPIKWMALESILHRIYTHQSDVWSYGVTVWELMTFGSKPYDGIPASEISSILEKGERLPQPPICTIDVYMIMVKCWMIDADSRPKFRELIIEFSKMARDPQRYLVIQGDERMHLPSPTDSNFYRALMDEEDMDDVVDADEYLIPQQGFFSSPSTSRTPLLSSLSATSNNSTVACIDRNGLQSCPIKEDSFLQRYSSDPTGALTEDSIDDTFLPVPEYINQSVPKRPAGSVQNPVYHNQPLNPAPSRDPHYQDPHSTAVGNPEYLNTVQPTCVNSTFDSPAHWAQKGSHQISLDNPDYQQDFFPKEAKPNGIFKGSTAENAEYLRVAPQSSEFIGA

[18] = target: Follistatin-related protein 3 (Homo sapiens) (UniProt O95633); assay: FSTL3 binders on small-molecule microarrays, primary screen, biochemical, small-molecule microarray, 635 nm fluorescence (AID 1105); settings: FSTL3 binding, higher = more signal;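 also: score merges emission near 667 nm and signal to noise per printed spot across three slides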
Follistatin-related protein 3 (Homo sapiens), sequence (O95633 whole entry, looked up): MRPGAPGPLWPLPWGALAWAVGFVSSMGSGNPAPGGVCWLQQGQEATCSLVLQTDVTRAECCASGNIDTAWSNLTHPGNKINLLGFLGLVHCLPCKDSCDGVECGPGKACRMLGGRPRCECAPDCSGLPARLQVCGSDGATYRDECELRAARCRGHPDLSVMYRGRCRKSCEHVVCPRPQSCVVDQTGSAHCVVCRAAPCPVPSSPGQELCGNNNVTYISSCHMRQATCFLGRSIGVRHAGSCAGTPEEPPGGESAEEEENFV

[19] = target: Dickkopf-related protein 1 (Homo sapiens) (UniProt O94907); assay: DKK1 binders on small-molecule microarrays, primary screen, biochemical, small-molecule microarray, 635 nm fluorescence scan (AID 1106); settings: DKK1 binding, higher = more signal;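 also: score merges emission near 667 nm with signal to noise over three replicate slides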
Dickkopf-related protein 1 (Homo sapiens), sequence (O94907 whole entry, looked up): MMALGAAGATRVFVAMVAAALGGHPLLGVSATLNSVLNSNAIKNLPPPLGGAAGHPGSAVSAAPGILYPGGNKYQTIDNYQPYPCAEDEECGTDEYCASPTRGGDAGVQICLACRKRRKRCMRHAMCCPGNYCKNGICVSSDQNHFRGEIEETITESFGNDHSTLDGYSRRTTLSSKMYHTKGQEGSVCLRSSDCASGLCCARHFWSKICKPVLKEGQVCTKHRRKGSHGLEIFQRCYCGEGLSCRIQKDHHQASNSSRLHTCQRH

[20] = system: Inhibin beta A chain (activin A); assay: INHBA (activin A) binders on microarrays, primary screen, biochemical, small-molecule microarray, 635 nm fluorescence scan (AID 1107); settings: small-molecule microarray binding, higher = more signal;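 also: mouse activin A protein probed at 4.33 µg/mL on printed slides; score merges bound-protein fluorescence near 667 nm with spot signal-to-noise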

Compound	composite z-score [1]	z-score [2]	z-score [3]	z-score [4]	composite z-score [5]	z-score [6]	composite z-score [7]	composite z-score [8]	composite z-score [9]	composite z-score [10]	composite z-score [11]	composite z-score [12]	composite z-score [13]	z-score [14]	composite z-score [15]	composite z-score [16]	composite z-score [17]	composite z-score [18]	composite z-score [19]	composite z-score [20]
CN1C(=O)C2C=CC(C(O)c3c(F)cccc3Cl)N(NC(=O)OC(C)(C)C)C2C1=O (stereo not given)	1.3	-0.143 (inactive)	0.415 (inactive)	0.635 (inactive)	3.45	-0.597 (inactive)	0.18	-0.388	0.686	0.0675	1.39	0.868	1.09	1.7 (inactive)	0.458	0.891	0.307	0.649	-0.438	0.449
CC(C)Cc1ccc(CN2CC[C@@H](N)C2)cc1	-1.05	-1.18 (inactive)	-21.4 (active)	-4.81 (inactive)	-1.26	-4.43 (inactive)	-0.119	-0.707	-0.462	-0.336	0.472	-0.459	-0.275	-1.75 (inactive)	-1.16	-0.727	-1.06	-0.431	-0.444	0.419
NCCCCCNC(=O)[C@H]1C[C@H]2C(=O)N3CCC[C@H]3C(=O)N2[C@H]1c1ccc(O)cc1	1.56	-0.948 (inactive)	-0.283 (inactive)	-0.507 (inactive)	2.58	-0.346 (inactive)	0.821	0.813	0.573	0.426	0.94	1.63	0.684	-0.391 (inactive)	1.01	1.28	0.781	1.34	1.24	1.12
CCOC(=O)C[C@H]1[C@H](OC(=O)c2ccc(C(=O)c3ccccc3)cc2)[C@@H](NC(=O)Cc2ccc(OC)cc2)c2cc(OCCCO)ccc2N1C(=O)c1ccc2ccccc2n1	0.794	0.328 (inactive)	-0.22 (inactive)	0.605 (inactive)	1.6	0.213 (inactive)	0.0768	0.666	1.16	0.0182	0.31	0.05	0.161	0.409 (inactive)	0.526	0.392	0.208	0.811	0.0905	0.468
C=C(/C(=C/C[C@H](OC(C)=O)c1ccc(OCCO)cc1)c1cc(C(=O)OC)ccc1OC)C(C)C	1.55	0.71 (inactive)	-0.299 (inactive)	-0.874 (inactive)	2.79	0.806 (inactive)	-0.0616	1.39	0.51	-0.0828	1.53	0.0971	-0.188	-0.045 (inactive)	1.12	0.451	-0.296	0.647	0.196	0.326
COCCOC(=O)N1C(=O)[C@@]2(c3cc(C#CC4(O)CCCCCC4)ccc31)[C@H](c1ccccc1OCCO)N1[C@H](c3ccccc3)[C@H](c3ccccc3)OC(=O)[C@H]1[C@@H]2C(=O)N1CCc2cc(OC)c(OC)cc2C1	1.55	2.46 (inactive)	2.71 (inactive)	5.86 (inactive)	2.96	0.339 (inactive)	-0.0903	1.24	1.05	0.0092	1.09	0.0591	0.179	0.202 (inactive)	0.99	0.929	0.345	0.528	0.0815	-0.0614
O=C1O[C@@H](c2ccccc2)[C@@H](c2ccccc2)N2[C@@H](c3ccccc3OCCO)[C@]3(C(=O)Nc4ccc(C#CC5(O)CCCCCC5)cc43)[C@@H](C(=O)N3CCN(c4ncccn4)CC3)[C@H]12	1.55	3.08 (inactive)	0.961 (inactive)	7.62 (inactive)	2.9	1.21 (inactive)	-0.122	0.662	0.821	-0.0542	0.448	-0.125	0.304	-0.562 (inactive)	0.878	1.06	0.301	0.463	0.439	-0.431
C[N+](C)(C)CCCC[C@@H]1NC(=O)[C@@H]2C[C@H](C(=O)NCCCCCN)[C@H](c3ccc(O)cc3)N2C1=O	1.53	-4.09 (inactive)	-1.1 (inactive)	-0.978 (inactive)	2.46	1.12 (inactive)	0.79	1.01	1.09	0.239	1.55	1.16	0.808	-1.1 (inactive)	1.42	1.29	0.024	0.878	0.308	0.199
COC(=O)[C@@]1(Cc2ccccc2)[C@H]2c3cc(C(=O)N4CCCC4)n(Cc4ccc(O)c(OC)c4)c3C[C@H]2CN1C(=O)c1ccccc1	-0.358	1.21 (inactive)	0.943 (inactive)	2.06 (inactive)	3.43	-0.667 (inactive)	0.641	-0.786	0.79	0.249	0.117	0.611	1.08	-2.95 (inactive)	0.253	0.632	-0.527	0.202	-0.817	0.939
C=CCNC(=O)[C@H]1[C@@H]2C(=O)O[C@@H](c3ccccc3)[C@@H](c3ccccc3)N2[C@@H](c2ccc(O)cc2)[C@]12C(=O)Nc1ccc(C#CCCO)cc12	0.586	1.35 (inactive)	1.84 (inactive)	1.13 (inactive)	1.97	0.515 (inactive)	-0.0915	-0.325	-0.356	-0.201	0.526	0.0418	0.198	0.0704 (inactive)	-0.818	-0.572	-0.326	-0.561	0.0898	0.629

Source: PubChem BioAssay
